# HIV Env fusion = inhibitors of HIV Env-mediated cell fusion; HeLa-JRFL Env/CEM21 cell fusion, luciferase; inhibition, % at 12.3 µM; actives 1.1% (n = 360,000);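 active = mean replicate inhibition score of at least 50 and every replicate individually at or above 50; inconclusive = only one of the two criteria met; inactive = mean below 50 and not all replicates reaching 50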;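 also: 0% = plate neutral controls and 100% = maraviroc near 300 nM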
# F508del corr = correctors of CFTR F508del function in bronchial epithelial cells; CFBE cells, YFP halide quenching; stimulated with forskolin plus potentiator P3; % fluorescence drop versus neutral controls; activity (quench increase), % at 7.58 µM; actives 0.36% (n = 350,000); AID 720511;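 active = mean added fluorescence quench of at least 8% versus neutral control, with both replicates also reaching 8%; inconclusive = only one of the mean or replicate conditions met; inactive = mean below 8% and not both replicates reaching 8%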;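 also: cells transiently co-express mutant CFTR-F508del with the halide-sensitive YFP; corrector assay measuring rescue of mutant channel to the surface after 24 h compound exposure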
# Wnt bcat act = activators of Wnt/beta-catenin signaling | activation, % at 9.35 µM | Wnt/beta-catenin reporter cell assay, activator, plate reader | actives 1.2% (n = 300,000) | AID 743398; in the data active = activation above about 30%, passing the limit was not always enough; inconclusive = no clear call, values can overlap the other calls;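 also: 0% = neutral control wells and 100% = positive control wells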
# MITF act = increases MITF-driven TRPM1 promoter luciferase signal; SK-MEL-5 TRPM1-promoter luciferase, 24 h; % of positive control, neutral wells = 0; activation, % at 12.5 µM; actives 0.75% (n = 300,000); AID 588334;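 active = mean activation of at least 80% with every replicate also reaching 80%; inconclusive = mean reaches 80% but some replicate falls short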;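 also: 0% = neutral control wells and 100% = parthenolide positive control wells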
# GSIS activator = GLuc luminescence reporter in INS-1E cells, primary screen for activators of glucose-dependent secretion of insulin; actives 0.61% (n = 370,000); activation, % at 16.6 µM; INS-1E GLuc reporter insulin secretion, 2-3 h;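 active = lowest replicate activation of at least 40%, so every replicate reaches that level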;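 also: 0% = median of neutral control wells and 100% = median of IBMX positive control wells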
# The depositor's hits bear a star; ? = inconclusive; · = no result shown; [ ] = another dose, or the depositor's remark. The list is not random: actives were taken first. Their share in the collection is about 2.7%.
SMILES,HIV Env fusion,F508del corr,Wnt bcat act,MITF act,GSIS activator
Cc1ccc(CNC(=O)c2ccc3c(=O)c(O)c(-c4ccc(C)cc4)[nH]c3c2)cc1,56.6*,14.3*,-5.0,-54.9,-9.5
CCOC(=O)C(=O)N(Nc1ccc(C)cc1)c1ccc(C)cc1,-30.0,0.2,44.2*,28.0,1.7
NC(=O)c1ccccc1N/C=C/C(=O)c1ccco1,·,·,-3.2,45.6,0.5
O=C1/C(=C/c2cccc(Cl)c2)CSc2sccc21,14.7,-0.3,3.0,-4.7,19.9
COc1ccc(N(C(=O)c2ccc(S(=O)(=O)N3CCCC3)cc2)C2C=CS(=O)(=O)C2)cc1 (stereo not drawn),4.6,3.4,39.8*,-10.1,0.5
CCOc1ccc2c(c1)C(C)=CC(C)(C)N2S(=O)(=O)c1ccc(F)cc1,-1.8,10.3*,-1.5,-23.6,-7.6
NC(=S)NN=Cc1nccc2c(N)cccc12,11.6,12.6*,-2.0,·,-3.0
CC(C)(C)c1cc(NCc2ccccn2)n2ncc(-c3ccc(Cl)cc3)c2n1,22.8,-0.1,-3.4,·,·
C[C@H]1CCCCO[C@H](CN(C)S(=O)(=O)c2ccc(Cl)cc2)[C@@H](C)CN([C@@H](C)CO)C(=O)c2cc(NC(=O)CCC(F)(F)F)ccc2O1,-9.3[16.7 µM],-3.3,·,·,-19.0
COc1ccccc1CC(=O)Nc1ccc2c(c1)OC1(CCCC1)O2,-0.4,3.4,-3.7,53.4,·
O=C(NCc1ccco1)c1ccc2c(=O)n(CCC3=CCCCC3)c(=O)[nH]c2c1,1.0,·,-4.4,1.6,67.9*
Cc1ccc2c(c1)COc1c3ccc(C(=O)N[C@@H](CO)C(C)C)cc3nn1-2,-109.5,1.0,33.6*,114.1*,2.3
C[C@@H]1CN([C@@H](C)CO)C(=O)c2cccc(NC(=O)c3cnccn3)c2O[C@@H]1CN(C)S(=O)(=O)c1ccc(F)cc1,-26.2[16.7 µM],3.4,·,·,-3.7
Cc1ccc(OCC(=O)Nc2sc3c(c2C#N)CCC3)cc1C,-59.2,·,0.8,·,·
COc1ccc(-c2ccc3n(c2=O)C[C@H]2[C@H](CO)[C@@H](C(=O)N(C)C)[C@@H]3N2Cc2ccncc2)cc1,·,0.2,·,·,-4.3
O=C(CSc1ccccc1)Nc1ccc2c(c1)OCCO2,-80.9,2.0,33.3*,50.1,-19.7
Cn1c(=O)cc(OCCCC(=O)Nc2ccc3c(c2)OCCO3)c2ccccc21,-8.6,·,63.9*,-2.1,·
COc1ccc(OC)c(NC(=O)C(C)OC(=O)c2cc3ccccc3[nH]2)c1 (stereo not drawn),58.2*,-4.4,-4.6,-30.3,-35.3
CS(=O)(=O)c1ncc(Cl)c(C(=O)Nc2ccc(OC(F)F)cc2)n1,·,·,·,·,58.6*
O=C(Nc1sc2c(c1C(=O)NCc1ccco1)CCCC2)c1ccc2c(c1)OCO2,-104.3,·,18.0,99.7*,-17.2
COc1ccc2c3c(n(C)c2c1)[C@H](CO)N(C(C)=O)CC31CN(Cc2cccnc2)C1,·,·,·,·,8.7
Cc1cc(NC(=O)COc2cccc(C)c2C)no1,-26.0,2.4,0.5,44.2,4.7
CC(C)CC#Cc1cnc2c(c1)C(=O)N([C@H](C)CO)C[C@@H](C)[C@H](CN(C)S(=O)(=O)c1cccs1)O2,26.0[16.7 µM],1.0,·,·,-10.7
COc1ccnc(N2CCN(c3cccc(C(F)(F)F)c3)CC2)c1C#N,-22.3,·,-1.7,1.3,72.7*
O=C1C(=Cc2ccccc2O)SC(=S)N1CCCN1CCOCC1,85.4*,2.7,-1.7,·,-4.3
SMILES,HIV Env fusion,F508del corr,Wnt bcat act,MITF act,GSIS activator
Cc1noc(C)c1NC(=O)N(C)C[C@H]1Oc2ccc(NS(=O)(=O)c3cccs3)cc2CC(=O)N([C@H](C)CO)C[C@@H]1C,-9.1[16.7 µM],0.5,·,·,17.8
COc1cc(CN2CCCC(C(=O)c3ccc4c5c(cccc35)CC4)C2)cc(OC)c1O (stereo not drawn),55.9*,-2.8,-1.8,-4.3,-16.8
C[C@H]1CN([C@@H](C)CO)C(=O)Cc2cc(NC(=O)CCCCCC(=O)Nc3ccccc3N)ccc2O[C@H]1CN(C)C(=O)Nc1ccc(C(F)(F)F)cc1,8.5[16.7 µM],-1.5,·,·,-2.9
Cc1ccsc1/C=C1\CCc2ccccc2C1=O,-474.0,·,·,·,·
O=C(NC1CCCCC1)C(c1ccc(F)cc1)N(CCc1ccccc1)C(=O)CN1C(=O)c2ccccc2S1(=O)=O (stereo not drawn),-3.0,·,-4.6,-63.4,·
C[C@H](CO)N1C[C@H](C)[C@@H](CN(C)S(=O)(=O)c2cn(C)cn2)Oc2ccc(NS(=O)(=O)c3cccs3)cc2CC1=O,-8.4[16.7 µM],-3.5,·,·,7.0
CCS(=O)(=O)N[C@H]1CC[C@@H](CC(=O)NCc2ccc(Cl)cc2)O[C@@H]1CO,69.9*[16.7 µM],-0.3,·,·,·
CCOC(=O)c1nc(SC)n(C)c1C(=O)OCC,-3.5,2.0,-2.4,5.6,54.1*
COCCn1c(-c2ccsc2)nc2c1c(=O)[nH]c(=O)n2CC(C)C,·,·,·,6.2,·
c1cncc(Nc2nc(-c3cccnc3)cs2)c1,14.5,·,·,22.0,·
O=C(N/N=C/c1ccccn1)c1cccc([N+](=O)[O-])c1,9.1,-2.2,-1.0,-5.9,8.1
CCN1CCN(Cc2ccc(NC(=O)c3cccc(-c4ccc5nc(NC(=O)C6CC6)sc5n4)c3)cc2C(F)(F)F)CC1,20.7,-3.1,-2.5,·,143.1*
Cc1nn(C)c(C)c1/C=C/C(=O)c1ccc(Cl)cc1Cl,56.1*,-2.3,3.9,-6.1,-13.6
C[C@@H]1CN([C@H](C)CO)C(=O)Cc2cc(NS(=O)(=O)c3ccc(Cl)cc3)ccc2O[C@@H]1CN(C)S(=O)(=O)c1cccs1,-5.4[16.7 µM],0.8,·,·,-18.6
O=C(CCN1CCCCC1)N[C@H]1CC[C@H](CCn2cc(-c3ccccc3)nn2)O[C@H]1CO,-22.4[16.7 µM],1.4,·,·,-3.3
O=C(C[C@@H]1CC[C@H]2[C@@H](COC[C@@H](O)CN2Cc2nccs2)O1)NCc1ccc(Cl)cc1,·,-2.5,·,·,0.1
O=C1c2ccccc2C(=O)N1CCC(c1ccc(F)cc1)c1ccco1 (stereo not drawn),·,·,·,0.1,42.7*
Cc1ccc2nc(NC(=O)C3CCN(S(=O)(=O)c4cccs4)CC3)sc2c1,79.8*,·,·,-21.8,-48.1
O=C(CSc1nc(-c2ccccc2)cc(C(F)(F)F)n1)NCc1cccs1,·,·,-7.8,16.2,-5.9
O=C(NCc1ccco1)c1ccc2ccccc2c1,·,·,·,90.4*,-8.8
COc1cc(NC(=O)c2ccco2)ccc1NC(=O)c1ccccc1Cl,·,·,·,14.9,·
C[C@H]1CCCCO[C@H](CN(C)Cc2ccc(Cl)c(Cl)c2)[C@@H](C)CN([C@@H](C)CO)C(=O)c2cc(NC(=O)Nc3ccc(F)cc3)ccc2O1,72.4*[16.7 µM],1.1,·,·,-18.1
CCOC(=O)c1cc(-c2ccncc2)nc2c1c(C)nn2-c1ccccn1,-57.9,·,·,10.0,65.6*
C[C@H](CO)N1C[C@H](C)[C@H](CN(C)Cc2ccccc2)Oc2c(NC(=O)Nc3ccc4c(c3)OCO4)cccc2C1=O,65.2*[16.7 µM],1.6,·,·,-6.3
CC(C)NC(=O)c1ccc(COc2cccc3ccccc23)o1,23.2,9.8*,-2.6,·,-37.0
CCc1ccc(NC(=O)CCCOc2cc(=O)n(C)c3ccccc23)cc1,-2.3,-0.3,-2.5,·,22.8
N#C/C(=N\Nc1ccc(F)cc1)C(=N)N1CCCCCC1,-81.9,-6.4,-3.1,75.1,1.9
CCOc1cc(NC(=O)c2ccco2)c(OCC)cc1NC(=O)c1cc(OC)c(OC)c(OC)c1,11.8,·,4.1,-41.7,44.8*
